Measurements: PubChem BioAssay AID1845226 (National Center for Advancing Translational Sciences (NCATS), 2023)
Inconclusive results are not listed. Values without a mark were called inactive. Activity calls are given as the source filed them. Calls follow the shape of the dose curve; as a rule, active = well fitted inhibition curve with a large enough effect; inconclusive = small, poorly fitted or top-dose-only effect; inactive = no such curve, though single readings can be large or run the other way.

test: Confirmatory fluorescence-based thiol-reactive (MSTI) qHTS assay for identification of artifact compounds; conditions: MSTI thiol-reactivity probe, 1 h; series mostly up to 39.2 µM; activity change, negative = inhibition: at the top concentration
Source text: PI: Alexander Tropsha Ph.D. UNC Eshelman School of Pharmacy University of North Carolina, Chapel Hill, North Carolina Hits from high-throughput screening (HTS) of chemical libraries are often false positives due to their interference with the assay detection technology. In response to this problem, we generated the largest publicly available library of chemical liabilities and developed a free webtool to predict HTS artifacts, both of which are described herein. More specifically, we generated, curated, and integrated HTS datasets for thiol reactivity, redox activity, and luciferase (firefly and nano) activity. Using these curated datasets, we developed and validated several Quantitative Structure-Interference Relationship (QSIR) models to predict nuisance behavior. […] These models were employed for virtual profiling of the National Center for Advancing Translational Science's (NCATS) in-house library, and 256 compounds for each assay were selected for the experimental validation of nuisance behavior. The BA for these external predictions ranged from 58 to 78% for compounds within the applicability domains of the models. […] The models developed in this study, along with aggregation models previously developed by our group (SCAM Detective) were implemented in "Liability Predictor," an online tool which may be used as part of chemical library design or for triaging HTS hits. Both the models and the curated datasets are publicly available at https://liability.mml.unc.edu/.
PROTOCOL TABLE SEQUENCE No. (e.g., 1, 2, 3, etc.); PARAMETER (e.g., Cells, Incubation, Reagent, etc.); VALUE; DESCRIPTION. 1; Reagent; 4 uL; […]. 2; Compounds and control; 16 nL; Kalypsis pin tool (Wako USA) equipped with a 1536-well pin head. 3; Incubation; 1 hour. 4; Detection; Fluorescence, ViewLux microplate reader, 525 nm excitation, 598 nm emission. NOTES (numbers refer to Sequence numbers above) 1. Assays determining (E)-2-(4-mercaptostyryl)-1,3,3-trimethyl-3H-indol-1-ium (MSTI) reactivity were performed as previously described in the literature with modifications for the quick identification of compounds reacting with thiol. In brief, 4 uL of MSTI or positive control Acetyl-MSTI (final concentrations of 4 uM and 4 uM, respectively) in assay buffer (2% DMSO in 1X PBS pH 7.4) was dispensed into all wells of a 1536-well assay plate (solid-bottom black plate; Greiner Bio One, Monroe, NC). 2. A Wako Pin-tool (Wako Automation, Richmond, VA) was used to transfer 16 nL of compounds (consisting of 7-plates in qHTS format, final concentration range 18.3 nM to 114 uM) or control MLS001163887 (final concentration range 1.22 nM to 40 uM). 3. Plates were centrifuged (121xg, 15 seconds) and incubated for 1 hour at room temperature protected from light. 4. Samples were read for fluorescence (Ex/Em = 525(20)/598(25) nm) on a ViewLux CCD imager (PerkinElmer). Data were normalized to Acetyl-MSTI (0% activity) and MSTI (100% activity) and the resulting percent inhibition data were fitted to a 4-parameter Hill equation using NCATS in-house software.
Potency is read from the fitted curve at half-maximal effect.

| SMILES | activity change, negative = inhibition | Potency |
| --- | --- | --- |
| COc1ccccc1N1CCN(c2ncnc3c2cnn3-c2ccc(C)cc2)CC1 | 19.1% |  |
| CCOC(=O)c1ccc(N2CCN(c3ccc(F)cc3)CC2)c(NC(=O)Nc2cccc(OC)c2)c1 | 102% |  |
| CCCS(=O)(=O)N1CCCC(C(=O)NCCCOC)C1 (stereo not given) | 5.47% |  |
| Cc1ccc(C)c(N2CCN(S(=O)(=O)c3cc(Br)cc4c3N(C(=O)C3CC3)CC4)CC2)c1 | 4.58% |  |
| Clc1ccccc1CNc1ncnc2nc[nH]c12 | 32.4% |  |
| COc1ccc(CNC(=O)CCc2c(C)nc3c4cccnc4nn3c2C)cc1 | 55% |  |
| Oc1ccc(-c2nc3ccc(Cl)cn3c2Nc2ccc3c(c2)OCO3)cc1 |  | 770 nM (active) |
| CC/C=C/C/C=C/C/C=C/CCCCCCCC(=O)OCC | -15% [at 78.4 µM] |  |
| Cc1cn(C2CCC(CO)O2)c(=O)[nH]c1=O (stereo not given) | 11.8% |  |
| Cc1ccc(C)c(N2CCN(Cc3csc(C)c3)CC2)c1 | 15.4% |  |
| CC1(C)S[C@@H]2[C@H](NC(=O)C3(N)CCCCC3)C(=O)N2[C@H]1C(=O)O | 29.3% |  |
| COc1ccc(N2C(=O)CSC23C(=O)N(CC(N)=O)c2ccccc23)cc1 (stereo not given) | 23.4% |  |
| COc1ccc([C@H]2C[C@H](O)[C@@H](n3cc(C4CC4)nn3)CN2C(=O)c2cccs2)cc1 | 92.5% |  |
| Oc1c(C(c2ccccc2F)N2CCN(Cc3ccccc3)CC2)sc2nc(-c3ccco3)nn12 (stereo not given) | 101% |  |
| O=S(=O)(O)c1ccc(N=Nc2cc(S(=O)(=O)O)c3ccccc3c2O)c2ccccc12 |  | 194 nM (active) |
| O=c1c2ccccc2nc2sc(NS(=O)(=O)c3ccc4c(c3)CCC4)nn12 | 226% |  |
| CCc1cccc(NC(=O)CN2CCCN(Cc3cccc(C)c3)S2(=O)=O)c1 | 107% |  |
| O=C(/C=C/c1ccc(O)c(O)c1)OC1C[C@](O)(C(=O)O)C[C@@H](O)[C@H]1O (stereo not given in full) | 0.358% |  |
| COc1ccc(-c2[nH]ncc2C(=O)NCc2cccc(OC)c2)cc1 | 51.6% |  |
| Nc1c(N=Nc2ccc([N+](=O)[O-])cc2)c(S(=O)(=O)O)cc2cc(S(=O)(=O)O)c(/C=C/c3ccccc3)c(O)c12 |  | 61.2 nM (active) |

| SMILES | activity change, negative = inhibition | Potency |
| --- | --- | --- |
| COC(=O)c1c(OCc2ccccn2)cc(=O)n2c1CCN(C(=O)c1n[nH]c3c1CCCC3)CC2 | 50.9% |  |
| O=C(COCc1cc(-c2cccs2)on1)NCc1ccc(Cl)cc1 | 259% |  |
| COc1ccc(CNC(=O)c2cc3sccc3n2Cc2ccc(C)cc2)cc1 | 31.5% |  |
| O=C(O)c1ccc(-n2c(/C=C\c3ccc(O)cc3)nc3ccccc3c2=O)cc1 | 62.5% |  |
| O=C(Nc1cccc(Cc2ccccc2)c1)c1ccc(-c2cccc([N+](=O)[O-])c2)o1 | -1.94% |  |
| O=C(O)c1c(O)c(O)cc2ccccc12 | -23.5% |  |
| Cc1ccc(-c2nc3scc(CCNS(=O)(=O)c4ccc(F)c(C)c4)n3n2)cc1 | 49.9% |  |
| Cc1ccc(OCCn2c(CCNC(=O)c3c(F)cccc3F)nc3ccccc32)cc1 | 19.3% |  |
| COc1cc(O)c2c(c1)oc(=O)c1c3cc(O)c(O)cc3oc21 |  | 1090 nM (active) |
| COc1ccc(Nc2nc(Nc3ccc(OC)cc3OC)nc(N3CCOCC3)n2)c(OC)c1 |  | 6120 nM (active) |
| O=C(NCCSc1c(-c2ccc(Br)cc2)[nH]c2ccccc12)c1ccc(S(=O)(=O)N2CCOCC2)cc1 | 248% |  |
| O=C(COc1cccc(Cl)c1)N1CCC(c2nc3ccccc3o2)CC1 | 40.2% |  |
| Cc1ccc2cccc(NC(=O)c3ccc(-c4cccc([N+](=O)[O-])c4)o3)c2n1 | -0.59% |  |
| Cc1cc(C)cc(NC(=O)C(CC(C)C)NC(=O)C2CCCCC2)c1 (stereo not given) | 32.1% |  |
| C=C1Cc2c(Cl)cc3[nH]c4c5c3c2[C@@]2(O)[C@@H]1C[C@@H]2C(C)(C)O[C@H]5[C@@H]1CC[C@@]2(O)[C@@]35O[C@@H]3[C@@H](O)[C@@H](C(=O)O)O[C@H]5CC[C@]2(C)[C@@]41C |  | 3860 nM (active) |
| CCOC(=O)C(C)Sc1ccc2nnc(-c3ccc(F)cc3)n2n1 (stereo not given) | 17.3% |  |
| Cc1c(C(=O)OCCOc2ccccc2)[nH]c2c1C(=O)CC(c1ccccc1)C2 (stereo not given) | 433% |  |
| CC1(C)S[C@@H]2[C@H](NC(=O)[C@H](N)c3ccccc3)C(=O)N2[C@H]1C(=O)O | 129% |  |
| CCCCOc1ccc(C2C(=O)N(C3CCCCC3)CC(=O)N2CCCC)cc1 (stereo not given) | 3.5% |  |
| CN(Cc1ccccc1)c1ncnc2c1nc1n2CCCC1 | 90% |  |
